Compound activity (PubChem)
ROC1-CUL1 inh: human ROC1-CUL1 E3 ligase inhibition; P62877+Q13616; in vitro K48 di-Ub FRET, acceptor:donor ratio, 45 min; inhibition, % at 10 µM; 140,000 compounds, 0.6% hits; in the data active means inhibition above about 25%
Numbers stand for hits. This excerpt belongs to a sample that is enriched for hits.

`CCN(CC)c1ccc(/C=C2\C(=O)NC(=S)N(c3ccc(OC)cc3OC)C2=O)o1` gave ROC1-CUL1 inh inactive.
Screening CCC1(c2ccccc2)C(=O)NC(=O)N(CCN2CCOCC2)C1=O (stereo unspecified) returned ROC1-CUL1 inh inactive.
Screening COc1ccc2n[nH]c(CCN)c2c1 returned ROC1-CUL1 inh inactive.
Screening CCSC1=NP(=S)(SCC)N(CC)c2nc3n(c21)CCC3 (stereo unspecified) returned ROC1-CUL1 inh inactive.
O=C1NC(=S)N(c2ccc(Br)cc2)C(=O)/C1=C/c1ccc(-c2ccccc2C(=O)O)o1 was read as ROC1-CUL1 inh 83.
`COc1cc(C2SCC(=O)Nc3c2c(-c2ccccc2)nn3-c2ccccc2)cc(OC)c1OC` (stereo unspecified) gave ROC1-CUL1 inh inactive.
CCO[C@@H]1c2cc3c(cc2[C@@H](c2cc(OC)c(O)c(OC)c2)[C@H]2C(=O)OCC12)OCO3 (stereo partly specified) was read as ROC1-CUL1 inh inactive.
For O=C1NC(=O)C(Br)(Br)C(=O)N1Cc1ccccc1 the results were ROC1-CUL1 inh 76.
`Cc1ccsc1C(=O)C1CCCN(C2CCSCC2)C1` (stereo unspecified) gave ROC1-CUL1 inh inactive.
Screening C=CCN1C(=O)C2(C(C(=O)OCC)=C(CC(=O)OCC)OC(=N)C2C(=O)OC)c2ccccc21 (stereo unspecified) returned ROC1-CUL1 inh inactive.
Cc1cccc(N2C(=O)/C(=C/c3cc(C)n(-c4ccc(C(=O)O)c(Cl)c4)c3C)C(=O)NC2=S)c1C was read as ROC1-CUL1 inh inactive.
`COc1cc(C=C2C(=O)NC(=O)NC2=O)cc(Cl)c1OC` gave ROC1-CUL1 inh inactive.
CCCCn1c(C)c(C(=O)OCC)c2cc(OCc3ccccc3)ccc21 was read as ROC1-CUL1 inh inactive.
For O=C(Cn1ncc2ccccc2c1=O)N1C[C@@H]2C[C@@H](C1)c1cccc(=O)n1C2 the results were ROC1-CUL1 inh inactive.
`CCOc1ccc(N2C(=O)/C(=C/c3ccc(CN(CCC#N)S(C)(=O)=O)o3)C(=O)NC2=S)cc1` gave ROC1-CUL1 inh inactive.
O=C(c1cccnc1)N1CCN(C23CC4CC(CC(C4)C2)C3)CC1 was read as ROC1-CUL1 inh inactive.
N=C1C(Cl)C(=O)NC(=O)N1Cc1ccccc1 (stereo unspecified) was read as ROC1-CUL1 inh inactive.
For COc1ccc(/C=C2/C(=O)N(Cc3ccco3)C(=O)N(C(C)C)C2=O)cc1 the results were ROC1-CUL1 inh 103.
CCN(CC)c1ccc(/C=C2\C(=O)NC(=S)N(C)C2=O)o1 was read as ROC1-CUL1 inh inactive.
For CC(C)N1C(=O)/C(=C/C=C/c2ccco2)C(=O)N(Cc2ccco2)C1=O the results were ROC1-CUL1 inh inactive.
Screening Cc1c(Cl)cccc1N1C(=O)/C(=C/c2ccc(-c3ccc(C(=O)O)cc3)o2)C(=O)NC1=S returned ROC1-CUL1 inh 52.
Screening COc1cc(C(c2c(C)[nH]n(-c3ccccc3)c2=O)c2c(C)[nH]n(-c3ccccc3)c2=O)cc(OC)c1OC returned ROC1-CUL1 inh 62.
For COc1ccc(C=C2C(=O)N(C)C(=O)N(C)C2=O)cc1 the results were ROC1-CUL1 inh inactive.
COc1cc(CN2CCN(C(=O)Cc3ccccc3)CC2)cc(OC)c1OC was read as ROC1-CUL1 inh inactive.
`C1=Cc2ccccc2C(N2CC2)c2ccccc21` gave ROC1-CUL1 inh inactive.
